# Values joined by “and” are separate entries in the source; they are usually repeats but may differ in a detail not shown here. Equal values may be shown once. Results filed as inconclusive are left out. Entries that show only a call come without a potency. Active and inactive are the calls of the source. Unless noted, the call rests on the fitted dose curve.
# How the values were obtained:
# [1] = target: Cytochrome P450 2C9 (Homo sapiens) (UniProt P11712); test: Cytochrome P450 family 2 subfamily C member 9 (CYP2C9) small molecule antagonists: luciferase biochemical (cell-free) qHTS assay (AID 1645842; active means well fitted inhibition curve with a large enough effect in the repeat runs; further: nearly all actives have a fitted effect of over 55% in size)
# Chain of Cytochrome P450 2C9 (Homo sapiens) (P11712 whole entry, looked up): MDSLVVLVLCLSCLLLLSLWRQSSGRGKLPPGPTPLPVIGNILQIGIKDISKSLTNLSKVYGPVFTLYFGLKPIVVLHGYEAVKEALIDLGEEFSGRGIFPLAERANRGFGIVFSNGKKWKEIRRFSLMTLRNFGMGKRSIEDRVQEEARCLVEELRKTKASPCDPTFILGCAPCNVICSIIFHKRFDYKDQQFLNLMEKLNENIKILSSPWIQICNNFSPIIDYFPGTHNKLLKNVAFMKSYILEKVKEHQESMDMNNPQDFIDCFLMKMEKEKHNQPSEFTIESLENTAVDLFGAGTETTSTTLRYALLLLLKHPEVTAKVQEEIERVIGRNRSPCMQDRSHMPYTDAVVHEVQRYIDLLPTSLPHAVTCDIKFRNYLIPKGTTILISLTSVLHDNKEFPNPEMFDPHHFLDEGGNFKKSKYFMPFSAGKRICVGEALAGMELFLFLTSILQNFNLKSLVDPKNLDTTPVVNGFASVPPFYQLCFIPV
# Method in brief: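 P450-Glo CYP2C9 system: proluciferin substrate with enzyme in mix containing 0.4% BSA, 10 min at room temperature, then NADPH regeneration solution added and incubated 1 h at 37C. Detection reagent stopped reaction; luminescence read after 20 min as RLU.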
# [2] = Cytotoxicity counterscreen for inhibitors of SARS-CoV-2 cell entry (AID 1645845); further: nearly all actives have a fitted effect of over 50% in size; further: potency means the concentration at half of the fitted maximal effect
# Method in brief: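 Counterscreen run in the same HEK293-ACE2 line as the pseudotyped-particle entry assay, without particles. Viability after 48 h at 37 C was read as ATP luminescence, scaled between cell-containing and cell-free wells.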
# [3] = Primary qHTS to identify inhibitors of SARS-CoV-2 cell entry (AID 1645846); details: activity change, negative = inhibition: at 57.1 µM (top of the series) unless noted; further: nearly all actives have a fitted effect of over 45% in size; further: potency means the concentration at half of the fitted maximal effect
# Method in brief: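 Inhibition of spike-mediated entry was scored in human ACE2-transfected Expi293F cells. Particles were MLV-pseudotyped with Wuhan-Hu-1 S carrying a 19-aa C-terminal deletion; signal was luciferase after two days, scaled between spike PP and fusion-protein-free PP.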
structure (smiles),measurement,setting,value
COc1cc(CC(C)N)cc2c1OCO2 (configuration not stated),Potency,[1],inactive
Clc1ccc(Cn2c(CN3CCCC3)nc3ccccc32)cc1,Potency,[2],inactive
COc1cc(NS(=O)(=O)c2ccc(N)cc2)ncn1,Potency,[2],inactive
same,Potency,[3],inactive
CNC[C@H](O)c1ccc(O)c(O)c1,Potency,[2],inactive
same,Potency,[3],inactive
Nc1ccc(N=Nc2ccccc2)c(N)n1,Potency,[2],inactive
same,Potency,[3],inactive
C[C@@H]1C[C@H]2[C@@H]3CCC4=CC(=O)C=C[C@]4(C)[C@@]3(F)[C@@H](O)C[C@]2(C)[C@@]1(O)C(=O)COC(=O)c1ccncc1,Potency,[2],inactive
same,Potency,[3],inactive
CO[C@]1(NC(=O)CSC(F)F)C(=O)N2C(C(=O)O)=C(CSc3nnnn3CCO)CO[C@H]21,Potency,[2],inactive
same,Potency,[3],inactive
C[C@@H]1CCN(C(=O)[C@H](CCCN=C(N)N)NS(=O)(=O)c2cccc3c2NC[C@H](C)C3)[C@@H](C(=O)O)C1,Potency,[2],inactive
same,"activity change, negative = inhibition",[3],-11.8%
CC(C)(Oc1ccc(CCNC(=O)c2ccc(Cl)cc2)cc1)C(=O)O,Potency,[2],inactive
same,Potency,[3],inactive
CNC1CCCN(c2c(F)cc3c(=O)c(C(=O)O)cn(C4CC4)c3c2OC)C1 (configuration not stated),Potency,[2],inactive
same,"activity change, negative = inhibition",[3],-27.9% and -16.1%
CCNC(=O)NCCCOc1cccc(CN2CCCCC2)c1,Potency,[2],inactive
same,Potency,[3],inactive
CC1(C)[C@H](C(=O)O)N2C(=O)C[C@H]2S1(=O)=O,Potency,[2],inactive
same,Potency,[3],inactive
COC(=O)C1=C(C)NC(C)=C(C(=O)OC)C1c1ccccc1[N+](=O)[O-],Potency,[2],inactive
same,"activity change, negative = inhibition",[3],-30.6%
CCN(CC)C(=O)Nc1ccc(OCC(O)CNC(C)(C)C)c(C(C)=O)c1 (configuration not stated),Potency,[2],inactive
CC(O)COc1ccccc1 (configuration not stated),Potency,[2],inactive
same,Potency,[3],inactive
CN(C)C(=S)SC(=S)N(C)C,Potency,[2],3.55 µM (active)
same,Potency,[3],1 µM (active)
C[N+]12CCC(CC1)C(OC(=O)C(O)(c1ccccc1)c1ccccc1)C2 (configuration not stated),Potency,[2],inactive
same,Potency,[3],inactive
CC1(C)CCC(C)(C)c2cc(NC(=O)c3ccc(C(=O)O)cc3)ccc21,Potency,[2],inactive
CCCCCOc1ccc(C2SC(=O)NC2=O)cc1OCC (configuration not stated),Potency,[2],inactive
same,"activity change, negative = inhibition",[3],-11.6%
N=C(N)c1ccc(OCCCOc2ccc(C(=N)N)cc2)cc1,Potency,[2],inactive
CO/N=C(/C(=O)N[C@@H]1C(=O)N2C(C(=O)O)=C(Cn3nnc(C)n3)CS[C@H]12)c1csc(N)n1,Potency,[2],inactive
same,Potency,[3],inactive
COC(=O)Nc1nc2ccc(Sc3ccccc3)cc2[nH]1,Potency,[2],inactive
CN(C)CCC(c1ccccc1)c1ccccn1 (configuration not stated),Potency,[2],inactive
same,"activity change, negative = inhibition",[3],-4.85%
CC(=O)CCC(=O)O,Potency,[2],inactive
same,Potency,[3],inactive
C=CCCCCCCCCC(=O)O,Potency,[2],inactive
same,Potency,[3],inactive
C1CCN2C[C@@H]3C[C@@H](CN4CCCC[C@@H]34)[C@H]2C1,Potency,[2],inactive
same,"activity change, negative = inhibition",[3],-16.5%
C[N+](C)(C)CCCCCCCCCC[N+](C)(C)C,Potency,[2],inactive
same,"activity change, negative = inhibition",[3],-5.17%
Nc1ccc(C(=O)NCC(=O)O)cc1,Potency,[2],inactive
same,"activity change, negative = inhibition",[3],4.24%
NC(=O)CCCCC1CCSS1 (configuration not stated),Potency,[2],inactive
same,Potency,[3],inactive
C[C@@H](O)[C@H](N)C(=O)O,Potency,[2],inactive
same,"activity change, negative = inhibition",[3],0.235% [at 27.1 µM]
COc1cc(NS(=O)(=O)c2ccc(N)cc2)nc(OC)n1,Potency,[2],inactive
same,"activity change, negative = inhibition",[3],2.7%
CCCCCCCCCCCCOCCOCCOCCOCCOCCOCCOCCOCCOCCO,Potency,[2],11.2 µM (active)
same,Potency,[3],11.2 µM (active)
Nc1c(CC(=O)O)cccc1C(=O)c1ccc(Br)cc1,Potency,[2],inactive
same,Potency,[3],inactive
CC(C)C[C@@H](N)C(=O)O,Potency,[2],inactive
same,"activity change, negative = inhibition",[3],3.85% [at 27.1 µM]
O=C(CCCN1CC=C(n2c(=O)[nH]c3ccccc32)CC1)c1ccc(F)cc1,Potency,[2],inactive
same,Potency,[3],inactive
CC(CNC1CCCCC1)OC(=O)c1ccccc1 (configuration not stated),Potency,[2],inactive
same,Potency,[3],inactive
CN(C)CCCN1c2ccccc2Sc2ccccc21,Potency,[2],inactive
same,Potency,[3],14.1 µM (active)
Cc1ccc(Cl)c(OCC(O)CNC(C)(C)C)c1 (configuration not stated),Potency,[2],inactive
CC(=O)OCC(=O)[C@@]1(O)CCC2C3CCC4=CC(=O)CC[C@]4(C)C3[C@@H](O)C[C@@]21C (some centres not stated),Potency,[2],inactive
same,Potency,[3],inactive
CC(C)=CCOc1ccc(/C=C/C(=O)c2ccc(OCC=C(C)C)cc2OCC(=O)O)cc1,Potency,[2],inactive
CCOc1ccccc1O[C@H](c1ccccc1)[C@H]1CNCCO1,Potency,[2],inactive
same,"activity change, negative = inhibition",[3],0.393%
NS(=O)(=O)c1cc2c(cc1Cl)NC(C1CC3C=CC1C3)NS2(=O)=O (configuration not stated),Potency,[2],inactive
same,Potency,[3],inactive
Cc1ccc(C(C)OC(=O)C2(C)CCC(C(=O)O)C2(C)C)cc1 (configuration not stated),Potency,[2],inactive
same,"activity change, negative = inhibition",[3],-10.3%
O=C1CC2(CCCC2)CC(=O)N1CCCCN1CCN(c2ncccn2)CC1,Potency,[2],inactive
same,"activity change, negative = inhibition",[3],0.863%
COC(=O)C1=C(C)NC(COC(N)=O)=C(C(=O)OC(C)C)C1c1cccc(Cl)c1Cl (configuration not stated),Potency,[2],inactive
same,"activity change, negative = inhibition",[3],-3.4%

# Reference: PubChem BioAssay (NCATS)
